{
  "source": "the supplement of paper PMC6555819",
  "data": [
    {"system": "PXR homodimer (NR concentration 270 nM)", "experiment": "PBM binding z-score (relative to random genomic background probes); higher = stronger binding; sequences stand for … in GC…GCGATTGACAGCGTAGAATGAAGG", "procedure,_shortened": "(§1)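 Binding z-scores take random background probes as their reference. They come from custom Agilent 4×180K protein-binding microarrays incubated 1 h with ligand-free nuclear receptor dimers, with antibodies against each partner (one per run) detecting binding. Scanned fluorescence was regression-normalized.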", "values": [
      {"sequence": "ATCTCTAGGTAAGACTCAGTTCACTGAAGAACGC", "PBM binding z-score": 1.12},
      {"sequence": "TCATATAGATAATACAGGTGAAAGTCGGCATCTA", "PBM binding z-score": 0.495},
      {"sequence": "AATAAAGGGTCACTAGGCCAGAGTAGGTACGAAT", "PBM binding z-score": 0.43},
      {"sequence": "TCGATTAGGTTACCAATGGGGCATTCAGCTTTCT", "PBM binding z-score": -0.59},
      {"sequence": "ACTAGTTGGTCAGCTGACGTCACACACAATTCGG", "PBM binding z-score": -0.648},
      {"sequence": "AATACAGGGTCATCGTAGTCCAGAGTACGCACAG", "PBM binding z-score": 1.22},
      {"sequence": "CGAACGAGGGCATGAGATGATAGCAAATGCCGAT", "PBM binding z-score": -0.206},
      {"sequence": "ATACCAAGGAGATCGTGAGGTCGTTGATACTAAC", "PBM binding z-score": 1.21},
      {"sequence": "GCTAGCAGGCCATTTCGGTCACTCAATGACGGGC", "PBM binding z-score": -0.577},
      {"sequence": "ACTATTAGGTGAGACGAGGGCAACCGATAGGTTG", "PBM binding z-score": 0.453},
      {"sequence": "TCCTATAGGTAAATGCTAGGTGAAAGTCCGATCT", "PBM binding z-score": -0.266},
      {"sequence": "ATCTCTAGATAAGACTCAGTTCAGTGAAGAACGC", "PBM binding z-score": 0.883},
      {"sequence": "TTAGCAAGGTGAGCTGAGGTCGTTGATCCAACTC", "PBM binding z-score": 0.566},
      {"sequence": "CGCCCAAGGTCATAGGAGGTCAGTGAAGACAGAT", "PBM binding z-score": 3.76},
      {"sequence": "GCATATAGGTAGTACAAGGTGAAAGTCCGATTGT", "PBM binding z-score": 0.176},
      {"sequence": "CAAACTAGGTCAAACGTCAAAGTCGAGCCAACCA", "PBM binding z-score": 0.241},
      {"sequence": "GCGACTGGGGCATCAGCAGGTTACCGTAACTTAA", "PBM binding z-score": -0.613},
      {"sequence": "GCTGCTAGGTCAGGTTGGTCAGCTTACGGGTACG", "PBM binding z-score": -0.264},
      {"sequence": "CGTCCAAGGTCAGAGAGGTCAGTGAATGCCGAGT", "PBM binding z-score": 12.3},
      {"sequence": "TAGCCTAGGTCAGGCGGGCCAGTATAGTGTCGGC", "PBM binding z-score": -0.632},
      {"sequence": "TCTAGTTGGTCACCGAGGTCACACACGACGGGTA", "PBM binding z-score": 2.5},
      {"sequence": "GCTGCTAGGTCAACTGTTGGTCAGCTAAAGCTCG", "PBM binding z-score": -0.906},
      {"sequence": "ACAGACAGGTGATGAAGGCAACTCAGGCTATCAT", "PBM binding z-score": -0.142},
      {"sequence": "CGAACTAGGTCATCCTGGACAGTGAATACATTGA", "PBM binding z-score": -0.0548},
      {"sequence": "TTACCAAGGTGAAGGTTGTTGATCCCTCTGTAGA", "PBM binding z-score": -0.348},
      {"sequence": "GATACAGGGCCAAGGCCAGAGTACGCGTATTGAT", "PBM binding z-score": -0.406},
      {"sequence": "TTACCAAGGTGCAAGGTCGTTGATGCACGCCTTG", "PBM binding z-score": 0.648},
      {"sequence": "CCTAGTTGATCAAGGTCACACACGCTATAGGTAC", "PBM binding z-score": 3.62},
      {"sequence": "CATACTGGGCCACGAAAGGTCATTGATTCAGTGA", "PBM binding z-score": 1.75},
      {"sequence": "CCTAGTGGGTCAAGGTCACACACGCTATAGGTAC", "PBM binding z-score": 1.48},
      {"sequence": "GGAACGAGGGCATTCGTGTTGATAGCATGGCGAT", "PBM binding z-score": 0.237},
      {"sequence": "TCTAGTTGGTCCCGGAGGTCACACACGACGGGTA", "PBM binding z-score": 1.4},
      {"sequence": "CCTAGCAGCCCAGGGTCACTCAAGCATTTCGCTT", "PBM binding z-score": 0.192},
      {"sequence": "CCTACTGGGTCAAGGTCATTGATCAGTCAAAGCA", "PBM binding z-score": 2.3},
      {"sequence": "CAAACTAGGTTACCGGAAGGTCAAAGTCCGCATG", "PBM binding z-score": 1.65},
      {"sequence": "TCATGTAGATCAGCAGGTTAAGAAAGCTGGCCAA", "PBM binding z-score": 0.00655},
      {"sequence": "AGAACGAGGGCAATGAGTTGATAGCGCGGGTGGC", "PBM binding z-score": 4.62},
      {"sequence": "CCTTATGGGTCACTGACAGGTTATAGCATTTGGA", "PBM binding z-score": 0.162},
      {"sequence": "GCGACTGGGGCAAAGCAGGTCACCATAAGGTTGG", "PBM binding z-score": -0.164},
      {"sequence": "CGTCCAAGGTGAAAGGTCAGTGAAGAGATGACGG", "PBM binding z-score": 0.474}
    ]},
    {"system": "RARa:RXR (NR concentration 270 nM, RXRa partner concentration 90 nM)", "experiment": "PBM binding z-score (relative to random genomic background probes); higher = stronger binding; sequences stand for … in GC…GCGATTGACAGCGTAGAATGAAGG", "procedure,_shortened": "as §1", "values": [
      {"sequence": "ATCTCTAGGTAAGACTCAGTTCACTGAAGAACGC", "PBM binding z-score": 1.01},
      {"sequence": "TCATATAGATAATACAGGTGAAAGTCGGCATCTA", "PBM binding z-score": 1.04},
      {"sequence": "AATAAAGGGTCACTAGGCCAGAGTAGGTACGAAT", "PBM binding z-score": 4.07},
      {"sequence": "TCGATTAGGTTACCAATGGGGCATTCAGCTTTCT", "PBM binding z-score": 0.557},
      {"sequence": "ACTAGTTGGTCAGCTGACGTCACACACAATTCGG", "PBM binding z-score": 0.0415},
      {"sequence": "AATACAGGGTCATCGTAGTCCAGAGTACGCACAG", "PBM binding z-score": 5.21},
      {"sequence": "CGAACGAGGGCATGAGATGATAGCAAATGCCGAT", "PBM binding z-score": 0.422},
      {"sequence": "ATACCAAGGAGATCGTGAGGTCGTTGATACTAAC", "PBM binding z-score": 0.973},
      {"sequence": "GCTAGCAGGCCATTTCGGTCACTCAATGACGGGC", "PBM binding z-score": -0.28},
      {"sequence": "ACTATTAGGTGAGACGAGGGCAACCGATAGGTTG", "PBM binding z-score": 1.39},
      {"sequence": "TCCTATAGGTAAATGCTAGGTGAAAGTCCGATCT", "PBM binding z-score": 0.694},
      {"sequence": "ATCTCTAGATAAGACTCAGTTCAGTGAAGAACGC", "PBM binding z-score": -0.0778},
      {"sequence": "TTAGCAAGGTGAGCTGAGGTCGTTGATCCAACTC", "PBM binding z-score": 2.28},
      {"sequence": "CGCCCAAGGTCATAGGAGGTCAGTGAAGACAGAT", "PBM binding z-score": 5.06},
      {"sequence": "GCATATAGGTAGTACAAGGTGAAAGTCCGATTGT", "PBM binding z-score": 0.66},
      {"sequence": "CAAACTAGGTCAAACGTCAAAGTCGAGCCAACCA", "PBM binding z-score": 3.65},
      {"sequence": "GCGACTGGGGCATCAGCAGGTTACCGTAACTTAA", "PBM binding z-score": 0.398},
      {"sequence": "GCTGCTAGGTCAGGTTGGTCAGCTTACGGGTACG", "PBM binding z-score": 0.655},
      {"sequence": "CGTCCAAGGTCAGAGAGGTCAGTGAATGCCGAGT", "PBM binding z-score": 5.74},
      {"sequence": "TAGCCTAGGTCAGGCGGGCCAGTATAGTGTCGGC", "PBM binding z-score": 0.923},
      {"sequence": "TCTAGTTGGTCACCGAGGTCACACACGACGGGTA", "PBM binding z-score": 5.61},
      {"sequence": "GCTGCTAGGTCAACTGTTGGTCAGCTAAAGCTCG", "PBM binding z-score": 2.9},
      {"sequence": "ACAGACAGGTGATGAAGGCAACTCAGGCTATCAT", "PBM binding z-score": 0.0224},
      {"sequence": "CGAACTAGGTCATCCTGGACAGTGAATACATTGA", "PBM binding z-score": 2.02},
      {"sequence": "TTACCAAGGTGAAGGTTGTTGATCCCTCTGTAGA", "PBM binding z-score": 0.887},
      {"sequence": "GATACAGGGCCAAGGCCAGAGTACGCGTATTGAT", "PBM binding z-score": -0.762},
      {"sequence": "TTACCAAGGTGCAAGGTCGTTGATGCACGCCTTG", "PBM binding z-score": 1.13},
      {"sequence": "CCTAGTTGATCAAGGTCACACACGCTATAGGTAC", "PBM binding z-score": 4.24},
      {"sequence": "CATACTGGGCCACGAAAGGTCATTGATTCAGTGA", "PBM binding z-score": 5.41},
      {"sequence": "CCTAGTGGGTCAAGGTCACACACGCTATAGGTAC", "PBM binding z-score": 5.41},
      {"sequence": "GGAACGAGGGCATTCGTGTTGATAGCATGGCGAT", "PBM binding z-score": 0.37},
      {"sequence": "TCTAGTTGGTCCCGGAGGTCACACACGACGGGTA", "PBM binding z-score": 4.64},
      {"sequence": "CCTAGCAGCCCAGGGTCACTCAAGCATTTCGCTT", "PBM binding z-score": 3.27},
      {"sequence": "CCTACTGGGTCAAGGTCATTGATCAGTCAAAGCA", "PBM binding z-score": 4.8},
      {"sequence": "CAAACTAGGTTACCGGAAGGTCAAAGTCCGCATG", "PBM binding z-score": 5.36},
      {"sequence": "TCATGTAGATCAGCAGGTTAAGAAAGCTGGCCAA", "PBM binding z-score": 0.125},
      {"sequence": "AGAACGAGGGCAATGAGTTGATAGCGCGGGTGGC", "PBM binding z-score": -0.0907},
      {"sequence": "CCTTATGGGTCACTGACAGGTTATAGCATTTGGA", "PBM binding z-score": 3.89},
      {"sequence": "GCGACTGGGGCAAAGCAGGTCACCATAAGGTTGG", "PBM binding z-score": 2.96},
      {"sequence": "CGTCCAAGGTGAAAGGTCAGTGAAGAGATGACGG", "PBM binding z-score": 6.87}
    ]}
  ]
}
